Screening data (PubChem BioAssay)
TRHR PAM: qHTS for Small Molecule Agonists and Allosteric Enhancers of Human TRH Receptor: Primary Screen for Enhancers; AID 493056, 2011; hit rate 0.66% among 360,000; TRHR cells, fluo-8 calcium fluorescence, EC20 TRH enhancement; enhancement, % at 2 µM; in the data active = enhancement above about 30%; note: 0% is about no effect
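Enhancer read-out: after compound pinning and an initial kinetic agonist-mode read, an EC20 of TRH (10 nM final) was injected and fluo-8 calcium signal (Ex 480/Em 530) followed at 1 s/cycle for 100 cycles in TRHR-expressing cells.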
TRHR ag: qHTS for Small Molecule Agonists and Allosteric Enhancers of Human TRH Receptor: Primary Screen for Agonists; Thyrotropin-releasing hormone receptor (Homo sapiens), P34981; TRHR cells, calcium flux fluo-8, FDSS agonist mode; activation, % at 2 µM; hit rate 0.18% among 360,000; AID 493084, 2011; note: 0% is about no effect
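TRHR-expressing cells, plated overnight in medium with 10% serum, were loaded with fluo-8 calcium dye at room temperature. After a 10 s baseline, library compound was pin-added and calcium release was recorded kinetically (ex 480/em 530) as agonist response.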
D1 antag: Antagonist of Human D 1 Dopamine Receptor: qHTS; hit rate 3.2% among 360,000; D(1A) dopamine receptor (Homo sapiens), P21728; AID 504652, 2011; activity change, negative = inhibition, % at 10 µM; HEK293 TREx D1 cells, calcium flux, dopamine EC80; stronger effect = lower value; in the data active = activity change below about -30%; note: % is set by controls: 0 for no effect and ±100 for the full control effect
Target sequence (P21728 whole entry, looked up): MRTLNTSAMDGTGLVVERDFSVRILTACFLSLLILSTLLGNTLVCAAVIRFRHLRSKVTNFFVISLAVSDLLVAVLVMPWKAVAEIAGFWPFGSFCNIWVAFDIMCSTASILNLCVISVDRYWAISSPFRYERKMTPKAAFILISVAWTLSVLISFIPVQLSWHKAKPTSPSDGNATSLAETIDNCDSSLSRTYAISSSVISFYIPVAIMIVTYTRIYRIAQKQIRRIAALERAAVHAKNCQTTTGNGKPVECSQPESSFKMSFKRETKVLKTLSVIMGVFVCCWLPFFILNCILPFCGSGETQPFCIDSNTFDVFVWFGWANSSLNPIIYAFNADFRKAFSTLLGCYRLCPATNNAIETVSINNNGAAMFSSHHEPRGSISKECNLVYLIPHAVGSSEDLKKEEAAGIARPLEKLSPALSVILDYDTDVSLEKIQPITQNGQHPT
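Calcium flux readout: force-coupled, inducible Hek293 Trex D1 line, cells induced overnight at 30 C with tetracycline, dye-loaded 30–90 min at RT. Antagonism scored against EC80 dopamine challenge given 180 s after compound.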
D1 potentiator: Potentiators of Human D1 Dopamine Receptor: qHTS. D(1A) dopamine receptor (Homo sapiens), P21728. HEK293 TREx D1 cells, calcium flux, dopamine EC20 potentiation. potentiation, % at 10 µM. hit rate 0.036% among 360,000; in the data active = potentiation above about 30%; note: 0% is about no effect
Epigenetic derep: Quantitative High-Throughput Screen for Regulators of Epigenetic Control | murine LDR cells, GFP reporter derepression, 30 h | Potency, µM (titrated, usually from 53.9 µM), without a hit: top-dose GFP activation, most hits filed as activators | hit rate 0.2% among 280,000 | AID 1865, 2009; active = well fitted activation curve with a large enough effect; note: potency is the fitted concentration of half-maximal effect; % of control where 0% means no effect; nearly all actives have a fitted effect of over 60% in size
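Readout is the number of GFP-expressing murine LDR cells, counted by cytometry following washing. Cells were treated with compound for 30 h at 37 C; the stably integrated CMV-GFP locus is normally silent.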
D1 agonist: Allosteric Agonists of the Human D1 Dopamine Receptor: qHTS; HEK293 T-REx D1 cells, calcium flux, agonist mode; activation, % at 2 µM; AID 504660, 2011; D(1A) dopamine receptor (Homo sapiens), P21728; hit rate 1% among 360,000; note: 0% is about no effect
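Tetracycline-induced HEK293 TREx D1 cells, force-coupled to calcium signalling, were dye-loaded with a no-wash calcium kit. Compound was pin-added after a 10 s baseline. Fluorescence was read kinetically at 1 cycle/s for 180 s, with calcium rises flagged as agonism.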
Starred values were filed as active, the others as inactive; x = not tested or not shown; ! = a repeat was not active; [ ] = another dose, or the depositor's remark. Rows were chosen to be rich in hits. Some 4.6% of all compounds tested hit in one or more screens of this group. Cut-off read from the data, not from the text of the source, unless noted: active = activation above about 30%; inactive = the rest.

SMILES	TRHR PAM	TRHR ag	D1 antag	D1 potentiator	Epigenetic derep	D1 agonist
COc1ccccc1-c1noc(CCCC(=O)Nc2cc(C)ccc2C)n1	-2	-1	-1	0	0%	2
O=C1OC[C@H](Cc2ccc3c(c2)OCO3)/C1=C\c1ccc2c(c1)OCO2	9	0	-33*	0	x	20
COc1ccc(NC(=O)CSCC(=O)N2CCN(C(=O)c3ccco3)CC2)cc1	0	0	-63*	x	x	3
COc1ccc(C(=O)NC(=S)Nc2ccc(CN3CCCCC3)cc2)cc1Cl	2	1	8	-5	-3%	9
CSc1ccc(CCNC(=O)C2CCCN(S(=O)(=O)N(C)c3ccc(F)cc3)C2)cc1 (centres undefined)	-9	0	-14	-5	4%	14
Cc1cccc(C)c1OCc1cc(C(=O)N2CCC(c3ccncc3)CC2)no1	5	-1	-42*	-6	x	12
CCc1cccc(NC(c2nnc(-c3ccccc3)o2)c2ccc(F)cc2Cl)c1 (centres undefined)	-9	0	16	-5	1%	0
CC(=O)Nc1ccc(N2CCN(c3ccc(F)cc3)CC2)cc1	33*	0	3	-5	x	3
COc1cccc(NC(=O)CCNS(=O)(=O)c2ccc(Br)s2)c1	7	-1	-37*!	6	-1%	3
CCOc1ccccc1N1CCN(C(=O)Nc2ccc(Cl)c(Cl)c2)CC1	4	0	-36*	2	0%	1
Cc1ccc(S(=O)(=O)Cc2ccc(C(=O)N3CCC(C(N)=O)CC3)o2)cc1	36*	0	6	3	x	2
Cc1nc(-c2ccccn2)nc(N2CCOCC2)c1Cl	-3	1	-43*	1	-2%	4
CCC(=O)N1CCc2cc(Br)cc(S(=O)(=O)CCC(=O)Nc3ccc(Cl)cc3)c21	-2	2	-5	1	3%	2
CN(C)CCNC(=O)c1ccc(Cc2nc3ccccc3[nH]2)cc1	x	x	x	x	-4%	x
COc1ccccc1NC(=O)COC(=O)Cc1cccs1	0	-1	-18	-4	0%	1
COc1ccc(C2N3CC4(C)CN2CC(c2ccccc2)(C3)C4=O)cc1 (centres undefined)	3	1	2	6	-3%	-1
O=C(COc1ccc(F)cc1)OCc1cc(=O)n2nc(C3CCCCC3)sc2n1	-6	0	-17	-3	0%	3
Cc1c(C(=O)N2CCOCC2)sc2ncn(CC(=O)N3CCC(C)CC3)c(=O)c12	-2	1	1	1	1%	2
O=C(O)c1ccc(F)c(S(=O)(=O)Nc2cccc(F)c2)c1	x	x	x	x	5%	x
CCn1nc(-c2ccccc2)c2nc3ccccc3nc21	-5	20	17	0	18%	98*
CCCNC(=O)c1ccc2c(=O)c(O)c(-c3ccc(C)cc3)[nH]c2c1	-6	4	-93*	-9	6%	6
Cc1ccc(NS(=O)(=O)c2ccc(C(=O)N3CCCCCCC3)cc2)cc1	-1	0	-11	-12	x	8
CC(=O)N1N=C(c2ccc(C)cc2)OC1c1cccnc1 (centres undefined)	1	0	-32*	-2	0%	1
O=C(c1ccc(F)cc1)N1CCCC(c2nc(-c3ccncc3)no2)C1 (centres undefined)	-4	0	14	-2	x	12
CC1(C)CC(=O)c2c(oc3cc4c(cc23)OCO4)C1	x	x	x	x	1%	x
SMILES	TRHR PAM	TRHR ag	D1 antag	D1 potentiator	Epigenetic derep	D1 agonist
COc1cccc(CCN2CCC(CNS(=O)(=O)c3cc(-c4cc(C)no4)ccc3C)CC2)c1	-7	1	-55*	-14	x	29
CC[C@@H]1C=C(C)C[C@H](C)C[C@H](OC)[C@H]2O[C@@](O)(C(=O)C(=O)N3CCCC[C@H]3C(=O)O[C@H](/C(C)=C/[C@@H]3CC[C@@H](O)[C@H](OC)C3)[C@H](C)[C@@H](O)CC1=O)[C@H](C)C[C@@H]2OC	-11	1	-4	-1	0%	32*
Cn1c(=O)c2c(nc(NCCO)n2CCc2ccccc2)n(C)c1=O	-2	0	-79*	-6	1%	2
Cc1cccc(N2CCN(S(=O)(=O)c3nnc(NC(=O)c4ccc(Cl)cc4)s3)CC2)c1	9	0	-21	-2	10%	1
CCN1CCN(c2ccc(NC(=O)c3ccco3)cc2Cl)CC1	5	0	-5	-11	x	3
COc1ccc(-n2nnc3c(SCC(=O)OCc4ccccc4)ncnc32)cc1	31*	0	-4	-9	-1%	5
O=C(CSc1ccccc1)N1CCN(c2ccccc2)CC1	-1	2	-34*	-5	2%	-1
O=S(=O)(c1ccc2c(c1)OCCO2)C1CCN(S(=O)(=O)c2c(F)cccc2F)CC1	2	0	-1	-6	x	6
Cc1ccc(C2CC(c3cccs3)=NN2S(=O)(=O)c2ccc(C)cc2)cc1 (centres undefined)	1	2	-33*	-1	-1%	7
O=C(Nc1ccccc1OCc1cc(=O)n2ccccc2n1)Nc1ccccc1C(F)(F)F	0	0	-8	0	16%	2
CC(=O)OC[C@H]1O[C@@H](ON=C(C)C)[C@H](OC(C)=O)[C@@H](OC(C)=O)[C@H]1OC(C)=O	x	x	x	x	0%[10.1 µM]	x
COC(=O)C1=C(C)N(Cc2ccccc2)C(=NCCc2c[nH]c3ccccc23)N[C@H]1c1cccc(C(F)(F)F)c1	2	1	6	-4	x	12
CCOC(=O)c1ccc(-n2c(CCC(=O)O)ccc2-c2ccc(Br)cc2)cc1	1	0	-31*	-3	3%	4
Cc1sc(-c2cc3c([nH]c2=O)CC(c2ccccc2)CC3=O)nc1-c1ccc(Cl)cc1 (centres undefined)	8	1	1	1	18µM*	0
Fc1ccc(C(CCNCc2ccccn2)c2ccc(Cl)cc2)cc1 (centres undefined)	6	3	17	19	x	67*
CO[C@H]1COC(=O)[C@H](C)COC(=O)[C@H](C)NC(=O)C/C=C\[C@H]1C	x	x	x	x	0%[10.1 µM]	x
COc1cccc(-c2nc(SCC(=O)NCC3CCCO3)c(-c3ccc(Cl)cc3)[nH]2)c1 (centres undefined)	-2	2	-56*	-4	0%	2
CCC(Cc1ccccc1)NC(=O)Cn1ncc2c3ccccc3n(Cc3ccccc3)c2c1=O (centres undefined)	2	0	-19	-4	0%	9
